The text below walks through data of the supplement of paper PMC6522484.

± gives the standard deviation of the averaged measurements.

The subject of experiment [1] is DLD1. Kind of experiment: cell viability (CellTiter-Glo) relative to plate median (fraction of plate median); higher = more viable cells. As to conditions: 5 µM; treatment time 24 h; reporter: 7TFP. The procedure, abridged:
(§1)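 Two independent replicates were averaged for each reported value. Library compounds were applied at a final 5 µM for 24 h to colorectal cancer cell lines stably expressing lentiviral TCF/Wnt firefly luciferase reporters. Firefly luciferase or CellTiterGlo luminescence from each well was normalised to the plate median.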
In general terms: In ATP-based viability assays light output follows the ATP content of the culture.

The test system of the next experiment is HCT116. The experiment is described as above. As to conditions: 5 µM; treatment time 24 h; reporter: TCF4/Wnt. The procedure, abridged: as §1
The subject of experiment [2] is SW480. The description is as above. As to conditions: 5 µM; treatment time 24 h; reporter: 7TFP. The essentials:
as §1

Experiment [3] deals with DLD1. Put plainly: TCF/Wnt firefly luciferase reporter signal relative to plate median (fraction of plate median); higher = higher Wnt reporter signal. As to conditions: 5 µM; treatment time 24 h; reporter: 7TFP. The essentials:
as §1

Experiment [4] concerns SW480. Described as above. As to conditions: 5 µM; treatment time 24 h; reporter: 7TFP. The essentials: as §1

As for `S=C=NCc1ccccc1`, the cell viability was found to be 0.961 ± 0.053 in the experiment with DLD1 [1], 0.928 ± 0.039 in the experiment on HCT116 and 0.959 ± 0.012 with SW480 [2]. For the same compound, the “TCF/Wnt firefly luciferase reporter signal” value with DLD1 [3] was found to be 0.748 ± 0.17; with SW480 [4] it was 0.822 ± 0.071.

In the case of `CC(CCc1ccccc1)NC(C)C(O)c1ccc(O)cc1` (stereo not given), the cell viability in the experiment with DLD1 [1] is 0.942 ± 0.064; in the experiment with HCT116 it was 0.904 ± 0.061; with SW480 [2] it was 0.902. Further, the “TCF/Wnt firefly luciferase reporter signal” value in the experiment with DLD1 [3] was 1.2 ± 0.11; with SW480 [4] it was 1.12 ± 0.014.

Take `COc1cc([C@@H]2c3cc4c(cc3[C@H](OC(C)=O)[C@H]3COC(=O)[C@@H]23)OCO4)cc(OC)c1OC`: the cell viability with DLD1 [1] is 0.903 ± 0.098; in the experiment on HCT116, 0.904 ± 0.027; in the experiment on SW480 [2] it was 1.02 ± 0.028. The “TCF/Wnt firefly luciferase reporter signal” value was 0.693 ± 0.014 in the experiment with DLD1 [3] and 0.867 ± 0.092 with SW480 [4].

Consider `COc1ccc(Cc2nccc3cc(OC)c(OC)cc23)cc1OC`, for which the results for the cell viability in the experiment on DLD1 [1], in the experiment on HCT116 and in the experiment on SW480 [2] were 1.09 ± 0.085, 1.01 ± 0.1 and 0.994 ± 0.066, respectively. Further, the figures for the “TCF/Wnt firefly luciferase reporter signal” value in the experiment with DLD1 [3] and in the experiment on SW480 [4] were 0.961 ± 0.052 and 1.07 ± 0.057, respectively.

With `CC1=CCCC2C1(C)CCC(C)C2(C)CC/C(C)=C/Cn1c[n+](C)c2c(N)ncnc21` (stereo not given) [AGELASINE (stereochemistry of diterpene unknown)], the cell viability stood at 1.02 ± 0.14 in the experiment with DLD1 [1], 1.06 ± 0.071 with HCT116 and 0.94 ± 0.015 in the experiment with SW480 [2]. Also, the “TCF/Wnt firefly luciferase reporter signal” value amounted to 1.18 ± 0.092 in the experiment with DLD1 [3] and 1.07 ± 0.078 with SW480 [4].

Turning to `C[C@@H]1C[C@H](C)C[C@H](C)[C@@H](O)CC(=O)O[C@H]([C@@H]2CCC[C@H]2C(=O)O)C/C=C/C=C(/C#N)[C@H](O)[C@@H](C)C1` [Borrelidin], the cell viability with DLD1 [1] turned out to be 0.894 ± 0.067; in the experiment with HCT116, 0.817 ± 0.18; with SW480 [2], 1.01 ± 0.02. For the same compound, the “TCF/Wnt firefly luciferase reporter signal” value in the experiment on DLD1 [3] stood at 0.989 ± 0.059; with SW480 [4] it was 1.06 ± 0.095.

Take `CC(=O)O[C@@H]1CC2C(C)(C)[C@H](O)C=C[C@]2(C)C2CC[C@]3(C)C(=CC(=O)O[C@H]3c3ccoc3)[C@@]21C` (stereo partly drawn) [3-alpha-HYDROXYDEOXYGEDININ]: the cell viability came out at 1.08 ± 0.092 in the experiment with DLD1 [1], 1.11 ± 0.014 with HCT116 and 1.08 ± 0.11 in the experiment with SW480 [2]. Also, the “TCF/Wnt firefly luciferase reporter signal” value with DLD1 [3] was 1.04 ± 0.097; with SW480 [4] it was 0.943 ± 0.076.

Take `Cc1ccc(-c2nc3ccc(C)cn3c2CC(=O)N(C)C)cc1`: the cell viability with DLD1 [1] turned out to be 1.02 ± 0.035; with HCT116, 1.09 ± 0.16; in the experiment on SW480 [2], 0.955 ± 0.056. Besides, the “TCF/Wnt firefly luciferase reporter signal” value was determined as 1.13 ± 0.085 with DLD1 [3] and 0.988 ± 0.06 in the experiment with SW480 [4].

Take `CN1C[C@H](CNC(=O)OCc2ccccc2)C[C@@H]2c3cccc4c3c(cn4C)C[C@H]21`: the results for the cell viability in the experiment on DLD1 [1], in the experiment on HCT116 and in the experiment on SW480 [2] were 1.03 ± 0.049, 1.03 ± 0.069 and 1.09 ± 0.057, respectively. In addition, the “TCF/Wnt firefly luciferase reporter signal” value in the experiment with DLD1 [3] is 0.986 ± 0.049; with SW480 [4], 1.01 ± 0.052.

With `O=C1C=CC(=O)c2ccccc21`, the cell viability in the experiment with DLD1 [1] was 0.9965 ± 0.005; in the experiment on HCT116, 1.05 ± 0.042; with SW480 [2], 0.989 ± 0.12. In addition, the “TCF/Wnt firefly luciferase reporter signal” value with DLD1 [3] was determined as 1.13 ± 0.057; with SW480 [4], 0.963 ± 0.047.

Regarding `COc1cc([C@@H]2c3cc4c(cc3[C@H](OC(C)=O)[C@H]3COC(=O)[C@H]23)OCO4)cc(OC)c1OC`, the cell viability with DLD1 [1] is 0.91 ± 0.17; with HCT116, 0.567 ± 0.042; in the experiment on SW480 [2], 1.205 ± 0.0071. Moreover, the “TCF/Wnt firefly luciferase reporter signal” value in the experiment on DLD1 [3] stood at 0.759 ± 0.0078; with SW480 [4], 0.702 ± 0.02.

Regarding `C[C@]12CCC(=O)C=C1C=C[C@@H]1[C@@H]2CC[C@@]2(C)[C@H]1CC[C@@]2(O)CCC(=O)O`, the cell viability amounted to 1.02 ± 0.07 with DLD1 [1], 1.16 ± 0.014 in the experiment on HCT116 and 1.04 ± 0.028 with SW480 [2]. In addition, the “TCF/Wnt firefly luciferase reporter signal” value was 1.01 ± 0.05 in the experiment with DLD1 [3] and 1.06 in the experiment on SW480 [4].

With `N#C/C(=C\c1ccc(O)cc1)C(=O)O` [alpha-CYANO-4-HYDROXYCINNAMIC ACID], the values for the cell viability in the experiment on DLD1 [1], in the experiment on HCT116 and in the experiment on SW480 [2] were 1.01 ± 0.014, 1.04 ± 0.058 and 0.9385 ± 0.0078, respectively. Also, the “TCF/Wnt firefly luciferase reporter signal” value with DLD1 [3] amounted to 0.996 ± 0.034; in the experiment with SW480 [4] it was 0.913 ± 0.033.
